Only some compounds are listed: those with a hit (about 2.5% of all), similar ones and a draw of the others.
Cruzain inh noDet = blocks cruzain activity in detergent-free assay | AID 1476 | Potency, µM, for inactives: max response, negative = inhibition, most hits filed as inhibitors | purified cruzain, Z-FR-AMC fluorescence, no detergent | P25779 | 200,000 tested, 2.3% active;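 also: plate controls were enzyme without inhibitor for no effect and buffer without enzyme for full effect; nearly all actives have a fitted effect of over 40% in size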
Target sequence (P25779 123-467 limits assumed): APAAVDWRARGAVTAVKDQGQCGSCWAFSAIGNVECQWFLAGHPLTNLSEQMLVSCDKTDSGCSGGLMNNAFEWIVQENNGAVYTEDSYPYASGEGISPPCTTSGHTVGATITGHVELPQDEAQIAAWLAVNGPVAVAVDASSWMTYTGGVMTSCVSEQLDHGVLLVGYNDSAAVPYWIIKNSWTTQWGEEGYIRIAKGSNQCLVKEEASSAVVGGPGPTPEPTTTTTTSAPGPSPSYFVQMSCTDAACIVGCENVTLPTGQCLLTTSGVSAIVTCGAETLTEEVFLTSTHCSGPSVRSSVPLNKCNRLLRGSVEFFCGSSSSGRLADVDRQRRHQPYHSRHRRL
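Purified cruzain at 1.5 nM, pre-incubated 15 min with compound at room temperature in 100 mM sodium acetate pH 5.5, 5 mM DTT, 0.00005% Triton X-100. Reaction started with 2 uM Z-FR-AMC; AMC fluorescence increase over 60 s gives rate.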
Cruzain Triton = cruzain (T. cruzi) inhibition with detergent | P25779 | AID 1478 | 200,000 tested, 0.43% active | purified cruzain, Z-FR-AMC fluorescence, 0.01% Triton | Potency, µM, without a hit: max response, negative = inhibition, usual class: inhibitors;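 also: plate controls were neutral wells for no effect and buffer without enzyme for full effect; nearly all actives have a fitted effect of over 40% in size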
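Detergent-containing arm of a paired screen for aggregation-based inhibition: 0.01% Triton X-100 present. Cruzain at 1.5 nM cleaved 2 uM Z-FR-AMC at pH 5.5 with 5 mM DTT; AMC fluorescence gain over 60 s measured activity.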
* = called active by the depositor; ? = inconclusive. Calls follow the shape of the dose curve; as a rule, active = well fitted curve in the direction sought with a large enough effect; inconclusive = small, poorly fitted or top-dose-only effect, or another doubt; inactive = no such curve, though single readings can be large; an effect the other way counts as inactive or inconclusive. Potency is read from the fitted curve at half-maximal effect.

SMILES	Cruzain inh noDet	Cruzain Triton
CCC(C)NC(=O)c1nn(-c2ccc(C)cc2)nc1CO (configuration not stated)	-2%	3%
CC(=O)c1sc(NC(=O)c2cc(-c3ccccc3)nn2-c2ccccc2)nc1C	-16%	-6%
O=C(N/N=C/c1ccc(-c2cccc(C(F)(F)F)c2)o1)c1ccccc1Br	18%	-9%
O=C(N/N=C/c1cc(Br)ccc1O)c1ccccc1Cl	-1%	-9%
COc1cccc(Cc2nc3ccccc3nc2SCC(=O)NCCc2ccccc2)c1	1%	-4%
CC(=O)Nc1ccc(NC(=O)c2cnn(-c3ccccc3)c2C2CCN(C(=O)OC(C)(C)C)CC2)cc1	-4%	-5%
Cc1cc(/C=C2/C(=N)N3C(c4ccccc4)=CSC3=NC2=O)c(C)n1-c1ccccc1	4µM*	1%
O=C(CCN1CCc2ccccc2C(c2ccccc2)C1)c1ccc2c(c1)OCCO2 (configuration not stated)	16µM*	28µM*
COC(=O)CSc1nnc(-c2ccccc2OC)n1-c1ccc(C)cc1	-20%	2%
CCCCCN1C(C(=O)c2ccccc2)=C(NC(=O)c2ccccc2Cl)c2ccccc2S1(=O)=O	10µM*	-5%
O=C(Nc1nc2c(s1)CCCC2)c1cc(-c2ccc3c(c2)OCO3)nc2ccccc12	5µM*	-4%
Cc1ccc(NC(=O)Cc2ccc(-n3c(C)nc4cccnc43)cc2)c(Cl)c1	-2%	8.9µM*
CCCCn1c(=O)c2oc3ccccc3c2n(CC(=O)Nc2cccc(Cl)c2)c1=O	-5%	-1%
COCCn1c(-c2ccco2)nc2nc3ccccc3nc21	8%	28µM*
O=C(CNC(=O)c1cccc(F)c1)OCC(=O)N1CCCc2ccccc21	10µM*	11µM*
O=C(NCCc1ccccc1)c1ccc(CSc2nc3ccncc3n2Cc2ccc(F)cc2)cc1	0%	-8%
CC(C)c1ccc(NC(=O)Cn2nnc(C(=O)NCc3ccc(Cl)cc3)c2N)cc1	7.9µM*	0%
Cc1c(N=C2NC(=O)/C(=C/c3cccc([N+](=O)[O-])c3)S2)c(=O)n(-c2ccccc2)n1C	12%	-3%
CCN(CC)c1cc(C)c2cc(NC(=O)/C=C/c3cc(OC)c(OC)c(OC)c3)ccc2n1	3%	-23%
CC(C)CNC(=O)C(=O)Nc1c2c(nn1-c1ccc(Cl)cc1)CSC2	?	1%
O=C(/C=C/c1cccs1)N1CCN(c2ccccc2F)CC1	-6%	-6%
CCOC(=O)N/N=C/c1c(C)nn(-c2ccccc2Cl)c1Cl	-2%	-4%
Cc1cc(/C=C2/SC(=S)N(c3ccc([N+](=O)[O-])cc3)C2=O)c(C)n1-c1cccnc1	16µM*	-12%
Cc1cc(C)cc(OCC(=O)Nc2ccc(F)cc2)c1	-19%	0%
C/C(=C\CO)CCO	-9%	6%
SMILES	Cruzain inh noDet	Cruzain Triton
C/C(=N/NC(=O)c1ccc(C)s1)c1cccc(NC(=O)COc2ccc(Cl)cc2Cl)c1	13µM*	-1%
S=C(Nc1ccc(Oc2ccccc2)cc1)NC1CCCCCC1	5%	-5%
O=C(OCc1cc(=O)n2nc(-c3cccs3)sc2n1)c1ccc(Cl)cc1	12%	-3%
Cc1ccc(NS(=O)(=O)c2cccc(C(=O)N/N=C/c3ccc4c(c3)OCCO4)c2)c(C)c1	6.3µM*	-13%
CC1=NOC(=O)/C1=C\c1ccc(-c2cccc(Cl)c2)o1	?	-22%
O=C(Nc1ncc(Cc2ccc(SC(F)F)cc2)s1)c1ccc(OC(F)F)cc1	20µM*	-3%
COCCNC(=O)C(OC(=O)c1cccs1)c1ccccc1 (configuration not stated)	12%	8%
COc1ccc(-n2c(C)cc(C(=O)COC(=O)c3cc(NC(=O)c4cccs4)c(OC)c(OC)c3)c2C)cc1	?	1%
Cc1nc(N/N=C/c2ccccc2)nc(N(C)c2ccccc2)c1[N+](=O)[O-]	16µM*	-1%
COc1ccc2nc(SCC(N)=O)[nH]c2c1	-8%	1%
CC(=O)c1cccc(NC(=O)COC(=O)[C@@H](NC(=O)OCc2ccccc2)C(C)C)c1	25µM*	16µM*
COc1ccc2c(c1)c(=O)c(S(=O)(=O)c1ccc(Cl)cc1)cn2Cc1cc(C)ccc1C	10µM*	-4%
CCOC(=O)c1c(NC(=S)Nc2ccc(C)cc2)sc2c1CCC2	?	-5%
O=C(NC(Nc1ncc(S(=O)(=O)c2ccc([N+](=O)[O-])cc2)s1)(C(F)(F)F)C(F)(F)F)c1ccc(Cl)cc1	3%	-9%
Cc1ccc(NC(=O)NCc2c(-n3cccc3)sc3c2CCCC3)c(Cl)c1	0%	-1%
O=S(=O)(c1ccc(F)cc1)N(CC(O)Cn1c2ccccc2c2ccccc21)c1ccccc1 (configuration not stated)	-2%	12%
